From PubChem BioAssay AID489038 (National Center for Advancing Translational Sciences (NCATS), 2010)
Results filed as inconclusive are left out. The source made the active and inactive calls. Calls come from the whole dose curve; as a rule, active = well fitted inhibition curve with a large enough effect; inconclusive = small, poorly fitted or top-dose-only effect, or effect the other way; inactive = no such curve, though single readings can be large or run the other way.

Assay: DHR3 selectivity assay for inhibitors of ROR gamma transcriptional activity
Conditions: Drosophila S2 Gal4-DHR3 UAS-luciferase, 20 h; series mostly up to 92.2 µM; activity change, negative = inhibition: at the top concentration
Source text: NIH Molecular Libraries Probe Production Network [MLPCN] NIH Chemical Genomics Center [NCGC] MLPCN Grant: R03 DA026211-01 Assay Provider: Dan Littman, New York University Assay Overview: The retinoic acid-related orphan receptor (ROR) gamma is a transcription factor that has a central role in the differentiation of Th17 cells, a subset of T helper cells that secrete the inflammatory cytokines IL-17A, IL-17F, and IL-22. Th17 cells have been implicated in graft versus host disease, autoimmune disease and asthma. RORgamma is induced in naive T helper cells in the presence of TGF-beta combined with IL-6, IL-21, or IL-23, and thereafter directs the expression of the Th17 lineage cytokines. To identify […] inhibitors, a Drosophila Schneider cell line was stably transfected with two vectors: a gene expressing a fusion of the Gal4 DNA binding domain and the transactivation domain of the Drosophila Hormone Receptor 3 (DHR3), under the control of the metallothionine promoter and a Photinus luciferase reporter regulated by the Gal4 binding site enhancer, UAS. […] Small molecule inhibitors that inhibit components common to the RORgamma and DHR3 assays, such as proteins that interact with general nuclear hormone receptors, will be active in both assays and thus scored as nonselective.
Assay Protocol Summary: For screening, 600 cells in 4 uL/well were dispensed into white solid 1536-well plates (Grenier) using a solenoid-based dispenser. Following transfer of 23 nL compound or DMSO vehicle by a pin tool, the plates were incubated 1 hr at ambient temperature, and 1 uL/well copper sulfate (700 uM final concentration) was added. The plates were centrifuged 15 s at 1000 RPM and incubated 20 hr at ambient temperature. After addition of 1.5 uL Photinus luciferase detection reagent, the plates were incubated 10 min at ambient temperature and then read by an ViewLux (Perkin Elmer) to detect luminescence.
% is set by controls: 0 for no effect and ±100 for the full control effect; potency is the fitted concentration of half-maximal effect.

SMILES	Potency	activity change, negative = inhibition
Cc1cc(C)c2[nH]c(C(=O)Nc3ccc4c(c3)OCO4)cc2c1	204 nM (active)	–
COc1ccc(C(CC(=O)Nc2ccc(F)cc2)c2ccccc2)cc1 (stereo not given)	–	17% (inactive)
CC1CCCN(C(=O)CC(c2ccc3c(c2)OCO3)c2ccc(O)cc2O)C1 (stereo not given)	–	18.5% (inactive)
CC1=C(\C=C/C(C)=C/C=C\C(C)=C\C(=O)O)C(C)(C)CCC1	–	-6.6% [at 20 µM] (inactive)
COc1cc(O)c(C(CC(=O)N2CCCC(c3nc4ccccc4o3)C2)c2ccc3c(c2)OCO3)c(OC)c1 (stereo not given)	–	-5.9% (inactive)
COc1cc(O)c(C(CC(=O)N2CCC(C)CC2)c2ccc(OC)c(OC)c2)c(OC)c1 (stereo not given)	–	23.2% (inactive)
COc1cc(O)c(C(CC(=O)N2CCCC(C(C)C)C2)c2ccc3c(c2)OCO3)c(OC)c1 (stereo not given)	–	-23% (inactive)
Cc1ccc(Sc2cncc3sc(C(N)=O)cc23)cc1	102 nM (active)	–
COCC1CCCCN1C(=O)c1cc(COc2ccc3ncccc3c2)on1 (stereo not given)	9110 nM (active)	–
COc1cc(O)c(C(CC(=O)N(C)c2cccc(C)c2)c2ccc3c(c2)OCO3)c(OC)c1 (stereo not given)	–	-32.8% (inactive)
CC(C)(C)c1ccc(-c2noc(CCC(=O)Nc3cccnc3)n2)cc1	51.2 nM (active)	–
COC(=O)c1ccc(OCC(=O)c2ccc(O)cc2O)cc1	363 nM (active)	–
COc1cc(O)c(C(CC(=O)N2CCc3ccccc32)c2ccc3c(c2)OCO3)c(OC)c1 (stereo not given)	–	27.4% (inactive)
CCOC(=O)Cn1c(CN2CCc3ccccc3C2)nc2c1c(=O)n(C)c(=O)n2C	6450 nM (active)	–
COc1ccccc1CNC(=O)[C@@H](NC(=O)C1CCN(C(=O)[C@@H]2CCCN2C(=O)OC(C)(C)C)CC1)C(C)C	–	19.8% (inactive)
COc1cc(O)c(C(CC(=O)N2CCC(C)CC2)c2ccc3c(c2)OCO3)c(OC)c1 (stereo not given)	–	26.2% (inactive)
COc1ccc(C(CC(=O)N2CCCC(C)C2)c2c(O)cc(OC)cc2OC)c(OC)c1 (stereo not given)	–	15.3% (inactive)
COc1cc(O)c(C(CC(=O)N2CCCC(C)C2)c2ccc(-c3ccccc3)cc2)c(OC)c1 (stereo not given)	–	-2.77% (inactive)
CC1CCCN(C(=O)CC(c2ccc3c(c2)OCO3)c2cc(C(C)C)ccc2O)C1 (stereo not given)	–	23.2% (inactive)
COc1ccc(C(=O)/C=C/c2ccc(OC)cc2OC)c(O)c1	645 nM (active)	–

SMILES	Potency	activity change, negative = inhibition
COc1cc(O)c(C(CC(=O)NCc2ccccc2)c2ccc3c(c2)OCO3)c(OC)c1 (stereo not given)	–	15.4% (inactive)
COc1cc(O)c(C(CC(=O)N2CCCC(C)(C)C2)c2ccc3c(c2)OCO3)c(OC)c1 (stereo not given)	–	6.53% (inactive)
COc1ccc(-c2c[n+]3c(n2-c2ccc(C)cc2)CCCCC3)cc1	8120 nM (active)	–
CC1CCCN(C(=O)CC(c2ccc3c(c2)OCO3)c2ccc3ccccc3c2O)C1 (stereo not given)	–	23.6% (inactive)
COc1cc(O)c(C(CC(=O)N2CCCC(C)C2)c2ccccc2C)c(OC)c1 (stereo not given)	–	-28.6% (inactive)
COc1cc(OC)c(C(CC(=O)N2CC(C)CC(C)C2)c2ccc3c(c2)OCO3)c(OCC(N)=O)c1 (stereo not given)	–	15.1% (inactive)
Cc1ccc(C(C)C)c(C(CC(=O)N2CCCC(C)C2)c2ccc3c(c2)OCO3)c1O (stereo not given)	–	-27.4% (inactive)
CCC1(CC)CCN(C(=O)CC(c2ccc3c(c2)OCO3)c2c(O)cc(OC)cc2OC)C1 (stereo not given)	–	18.8% (inactive)
COc1cc(O)c(C(CC(=O)NC2CCCc3ccccc32)c2ccc3c(c2)OCO3)c(OC)c1 (stereo not given)	–	37% (inactive)
COc1cc(OC)c(C(CC(=O)N2CCCC(C)C2)c2ccc3c(c2)OCO3)c(OCc2ccccc2)c1 (stereo not given)	14400 nM (active)	–
COc1cc(O)c(C(CC(=O)N2CCCC(CN3CCCCC3)C2)c2ccc3c(c2)OCO3)c(OC)c1 (stereo not given)	–	-6% (inactive)
COc1ccccc1C(CC(=O)N1CCCC(C)C1)c1ccccc1 (stereo not given)	–	7.3% (inactive)
CCC1CCCN(C(=O)CC(c2ccc3c(c2)OCO3)c2c(O)cc(OC)cc2OC)C1 (stereo not given)	–	-38.2% (inactive)
CCOC(=O)c1sc(NC(=O)c2cc3c(s2)CCC(C)C3)nc1C (stereo not given)	51.2 nM (active)	–
COc1cc(O)c(C(CC(=O)N2CCCC(C)C2)c2ccccc2OC)c(OC)c1 (stereo not given)	–	0.718% (inactive)
COc1cc(O)c(C(CC(=O)N2CCCC(C)C2)c2cccc3ccccc23)c(OC)c1 (stereo not given)	–	12.5% (inactive)
COCC1CCCN(C(=O)CC(c2ccc3c(c2)OCO3)c2c(O)cc(OC)cc2OC)C1 (stereo not given)	–	0.668% (inactive)
COc1cc(O)c(C(CC(=O)N2CCCC(C(F)(F)F)C2)c2ccc3c(c2)OCO3)c(OC)c1 (stereo not given)	–	-17.6% (inactive)
CCNC(=O)CCc1nc(-c2ccc(C(C)(C)C)cc2)no1	115 nM (active)	–
Cc1ccc(C)c(C(CC(=O)N2CCCC(C)C2)c2ccc3c(c2)OCO3)c1O (stereo not given)	–	5.84% (inactive)
